FH mod = Identification of activators of human fumarate hydratase by quantitative high-throughput screening | Potency, µM (titrated, usually from 79.9 µM), for inactives: at the highest dose activity change, negative = inhibition, usual class: inhibitors | hit rate 0.22% among 54,000 | AID 1347055, 2019 | Fumarate hydratase, mitochondrial (Homo sapiens), P07954 | FH coupled MDH/diaphorase resazurin fluorescence, 15 min; note: potency is the fitted concentration of half-maximal effect; % is set by controls: 0 for no effect and ±100 for the full control effect; the screen sought activators but most active calls are inhibition curves; nearly all actives have a fitted effect of over 45% in size
GALC G270D act = A Novel Cell-Based Assay to Identify Small Molecules for B -Galactocerebrosidase. P54803. hit rate 0.1% among 45,000. Potency, µM (highest dose often 57.5 µM), most hits filed as activators. 145M-Twi-hGALC-G270D cells (Twitcher mouse brain line with human GALC G270D), HMU-beta-Gal fluorescence, 48 h; note: potency is the fitted concentration of half-maximal effect; 0% is about no effect; nearly all actives have a fitted effect of over 65% in size
Target sequence (P54803 whole entry G286D): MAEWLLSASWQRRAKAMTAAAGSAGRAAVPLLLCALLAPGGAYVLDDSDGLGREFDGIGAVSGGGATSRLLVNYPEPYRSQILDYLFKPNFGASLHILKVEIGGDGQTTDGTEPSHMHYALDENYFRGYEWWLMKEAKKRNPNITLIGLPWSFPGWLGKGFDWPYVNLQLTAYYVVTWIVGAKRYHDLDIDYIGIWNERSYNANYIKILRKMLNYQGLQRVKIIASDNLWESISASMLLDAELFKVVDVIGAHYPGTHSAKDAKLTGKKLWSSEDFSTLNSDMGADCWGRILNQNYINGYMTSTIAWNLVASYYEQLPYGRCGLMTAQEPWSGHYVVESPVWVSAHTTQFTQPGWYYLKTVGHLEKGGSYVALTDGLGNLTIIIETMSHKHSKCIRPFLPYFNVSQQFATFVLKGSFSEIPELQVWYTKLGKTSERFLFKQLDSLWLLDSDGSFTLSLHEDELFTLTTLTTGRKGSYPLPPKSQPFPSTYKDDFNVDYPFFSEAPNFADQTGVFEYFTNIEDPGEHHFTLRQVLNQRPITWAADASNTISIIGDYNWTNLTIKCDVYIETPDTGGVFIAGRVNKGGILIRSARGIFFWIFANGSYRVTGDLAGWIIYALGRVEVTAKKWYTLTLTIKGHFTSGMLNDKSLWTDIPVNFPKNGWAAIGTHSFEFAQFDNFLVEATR
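Live 145M-Twi cells (Twitcher mouse brain-derived, GALC-null) stably expressing human GALC-G270D, with a wild-type GALC line, were compound-treated. Residual GALC activity was then read as fluorescence from 0.1 mM final HMU-β-gal at pH 5.2; higher signal means activation.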
HTT-AS promoter = Primary qHTS for Identification of Small Molecule Activators of Huntingtin-Antisense Promoter Activity. HEK293 HTT-AS promoter firefly luciferase reporter, 24 h; response scale: percent change from vehicle, -100% = no light. Potency, µM (titrated, usually from 57.5 µM), inactives show at the top dose activity change, positive = activation, usual class: activators. hit rate 0.24% among 48,000. AID 1508624, 2021; note: potency is the fitted concentration of half-maximal effect; nearly all actives have a fitted effect of over 55% in size
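HEK293 luciferase promoter-reporter cells (2,500/well) plated 24 h, then compounds added at up to 57.5 uM final for 24 h at 37 °C. Firefly luminescence by Dual-Glo, normalized to vehicle (0%) and zero RLU (-100%).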
GPR32 ag = qHTS for Agonists of Human Resolvin D1 Receptor DRV1 | Probable G-protein coupled receptor 32 (Homo sapiens), O75388 | hit rate 2.5% among 48,000 | CHO-K1 GPR32 beta-arrestin PathHunter luminescence, 90 min; zero percent set by DMSO-only wells | activation, % at 76.9 µM;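 active = activation of at least 60% and not above a set upper limit, about 1 call in 100 departs from these limits; inconclusive = activation of 40% to 60%, or above that upper limit; inactive = activation under 40%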; note: 0% is about no effect
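Agonism was scored by beta-Gal fragment complementation (chemiluminescent read, 1 h detection at ambient temperature) reporting beta-arrestin binding to GPR32 in engineered CHO-K1 cells. Compound treatment lasted 90 min at 37 C, normalized to a DMSO basal control.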
B2AR arrestin ag = qHTS assay of beta-arrestin-biased ligands of beta2-adrenergic receptor: NCGC Sytravon Library Screen; HTLA Tango cells, beta-arrestin recruitment, luciferase luminescence, 18 h; Potency, µM (doses to about 46.1 µM), most hits filed as activators; 44,000 tested, under 10 active; AID 1347077, 2019;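 note: potency is the fitted concentration of half-maximal effect; 0% = DMSO and full agonism = EC100 isoproterenol or metaproterenol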
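Tango cell line, 1% FBS DMEM; cpd titration up to 46 microM; 18 hr, 37 degrees C, 5% CO2. Luciferin/ATP substrate mix added, 15 min RT, luminescence. %Activity, CRC fitting, curve-class categorization.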
HTT prom inh = Primary qHTS for Identification of Small Molecule Inhibitors of Huntingtin Promoter Activity; hit rate 0.93% among 48,000; Potency, µM (highest dose often 57.5 µM), for inactives: at the highest dose activity change, negative = inhibition, hits mostly inhibitors; HEK293 HTT promoter firefly luciferase reporter, 24 h; note: potency is the fitted concentration of half-maximal effect; nearly all actives have a fitted effect of over 50% in size
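HEK293 cells carrying firefly luciferase reporters were seeded at 2,500 per well in Opti-MEM and cultured for 24 h. They were then treated with compounds at up to 57.5 uM final for 24 h at 37 degrees C before Dual-Glo luminescence readout.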
* hit, by the source's call; ! = a repeat was not active; [ ] = another dose, or the depositor's remark. Sampled rows, rich in hits. Any-hit rate of the full collection: about 3.7%. Unless noted, calls come from the whole dose curve; as a rule, active = well fitted curve in the direction sought with a large enough effect; inconclusive = small, poorly fitted or top-dose-only effect, or another doubt; inactive = no such curve, though single readings can be large; an effect the other way counts as inactive or inconclusive.

`CC(C)=C/C=C\[C@H](C)[C@H]1CC[C@]2(C)C[C@@H]3C(C)=CC(=O)C3/C(CO)=C\C[C@@H]12` (stereo partly specified) gave FH mod -1.4%[53.3 µM].
CCOC(=O)CCNc1cc(N2CCc3ccccc3CC2)nc(-c2cccnc2)n1 was read as FH mod 0.0%.
For Cc1nc2c(-c3ccccc3)c(C)nn2c(C)c1CCC(=O)NCc1cccc(Cl)c1 the results were FH mod -4.1%, GALC G270D act inactive, HTT-AS promoter -21.7%, GPR32 ag 61.7*, B2AR arrestin ag inactive and HTT prom inh -21.5%.
Screening CCc1ccc(C2Sc3ccccc3NC3=C2C(=O)c2ccccc23)cc1 (stereo unspecified) returned FH mod inconclusive, GALC G270D act inactive, HTT-AS promoter -0.7%, GPR32 ag -58.5, B2AR arrestin ag inactive and HTT prom inh inconclusive.
`Cc1ccc(-n2ncc3c(NCCc4ccccc4)ncnc32)cc1Cl` gave FH mod -14.8%, GALC G270D act inactive, HTT-AS promoter 4.0%, GPR32 ag 117.2*, B2AR arrestin ag inactive and HTT prom inh 18.3%.
C=Cc1ccc(Cn2c(C(=O)O)c(CNCc3ccc(F)cc3)c3ccc(C)cc32)cc1 was read as FH mod -27.8%, GALC G270D act inactive, HTT-AS promoter -69.4%, GPR32 ag 90.9*, B2AR arrestin ag inactive and HTT prom inh inconclusive.
For CN1CCCN(C(=O)c2cccc(-c3ccc(/C=C4\C(=O)Nc5ccc(Cl)cc54)o3)c2)CC1 the results were FH mod -28.7%.
Screening Cc1ccc(Cl)c2sc(N3CCN(C(=O)C4CC4)CC3)nc12 returned FH mod -16.1%, GALC G270D act inactive, HTT-AS promoter -18.6%, GPR32 ag 73.0*, B2AR arrestin ag inactive and HTT prom inh 0.0%.
`C=C[C@@H]1[C@H](O[C@@H]2O[C@H](CO)[C@@H](O)[C@H](O)[C@H]2O)OC=C(C(=O)O)[C@H]1CCOC(=O)/C=C/c1ccc(O)c(O)c1` gave FH mod -7.9%[53.3 µM].
Screening N[C@H]1Cc2ccccc2N(O)C1=O returned FH mod 0.8%.
Screening CC1CCc2c(sc(NC(=O)c3ccc(Cl)cc3Cl)c2C#N)C1 (stereo unspecified) returned FH mod -8.4%, GALC G270D act inactive, HTT-AS promoter 0.7%, GPR32 ag 106.0*, B2AR arrestin ag inactive and HTT prom inh -3.3%.
`CCCS(=O)(=O)c1nc(S(=O)(=O)c2ccc(C)cc2)c(N(CC)CC)s1` gave FH mod -24.8%, GALC G270D act 7.94µM*, HTT-AS promoter -12.8%, GPR32 ag -34.1, B2AR arrestin ag inactive and HTT prom inh -11.5%.
Screening CCC(O)C(C)C1CCC(C(C)C(=O)O)O1 (stereo unspecified) returned FH mod 0.7%.
CSc1ccc(CCNC(=O)CCc2c(C)nc3cc(-c4ccccc4)nn3c2C)cc1 was read as FH mod 1.0%, GALC G270D act inactive, HTT-AS promoter -68.2%, GPR32 ag -3.7, B2AR arrestin ag inactive and HTT prom inh 2µM*.
CCOc1ccccc1C1CC(=O)NC(C)=C1C(=O)OC1CCCCCC1 (stereo unspecified) was read as FH mod -18.7%, GALC G270D act inactive, HTT-AS promoter -44.7%, GPR32 ag 39.2, B2AR arrestin ag inactive and HTT prom inh 31.6µM*.
`Cc1ccc(Cn2ccnc2SCC(=O)Nc2nc3ccccc3s2)cc1` gave FH mod inconclusive, GALC G270D act inactive, HTT-AS promoter -0.7%, GPR32 ag -5.3, B2AR arrestin ag inactive and HTT prom inh inconclusive.
Screening CCCc1ccc(OCC(=O)N(Cc2nc(-c3cccnc3)no2)C(C)C)cc1 returned FH mod 2.1%.
Screening CCc1cccc(NC(=O)Nc2ccc3c(c2)N(C)C(=O)c2ccccc2S3)c1 returned FH mod 2.0%, GALC G270D act inactive, HTT-AS promoter -38.3%, GPR32 ag 4.8, B2AR arrestin ag inactive and HTT prom inh 31.6µM*.
Screening CC(CN1c2ccccc2Sc2ccccc21)N(C)C (stereo unspecified) returned FH mod inconclusive, GALC G270D act inactive, HTT-AS promoter -10.6%, GPR32 ag 107.7*! and HTT prom inh -7.5%.
CCC(=O)Nc1cccc(-c2cn3c(C)csc3n2)c1 was read as FH mod -2.0%, GALC G270D act inactive, HTT-AS promoter 12.2%, GPR32 ag 17.1, B2AR arrestin ag inactive and HTT prom inh 20.4%.
`CCn1c(CN2CCCCC2)nc2cc(NC(=O)c3ccc([N+](=O)[O-])cc3)ccc21` gave FH mod 4.8%, GALC G270D act inactive, HTT-AS promoter -28.4%, GPR32 ag 70.5*, B2AR arrestin ag inactive and HTT prom inh inconclusive.
For O=C1c2ccccc2-[n+]2ccc3c([nH]c4ccccc43)c21 the results were FH mod 6.85µM*, HTT-AS promoter -92.6% and HTT prom inh inconclusive.
For CN1CCC(c2c(O)cc(O)c3c(=O)cc(-c4ccccc4Cl)oc23)C1CO (stereo unspecified) the results were FH mod 13.0%.
Cc1cccc(OCC(=O)Nc2ccc3nc(Nc4cccc(C(F)(F)F)c4)cc(C)c3c2)c1 was read as FH mod -1.8%, GALC G270D act inactive, HTT-AS promoter -43.1%, GPR32 ag 75.7*, B2AR arrestin ag inactive and HTT prom inh -34.0%.
For Cc1ccccc1Nc1nn2c(=O)c3ccc(C(=O)NCc4cccs4)cc3nc2s1 the results were FH mod -6.8%, GALC G270D act inactive, HTT-AS promoter -20.6%, GPR32 ag -6.9, B2AR arrestin ag inactive and HTT prom inh -32.2%.
